# Assay results reported in PubChem BioAssay AID624483 (NMMLSC, 2012).
# Among all 360,000 compounds or so, about 11,000 (3.1%) were called active. Not shown: some 2% with an inconclusive outcome. The sample holds actives, similar compounds and a random draw of the others, so the mix is not that of the screen. Cut-off read from the data, not from the text of the source: active = fluorescence intensity above about 16000; inconclusive = no clear call, values can overlap the other calls; inactive = below that.
# Assay: compound fluorescence in toxin protease inhibitor counterscreen, primary screen, artefact control for toxin protease inhibitor project, biochemical, multiplex microsphere, HTS (AID 624483)
# Settings: compound autofluorescence counterscreen, microsphere flow cytometry; stronger effect = higher value
row,Structure (SMILES),fluorescence intensity
1,Cc1ccccc1N1CC(c2nc3ccccc3[nH]2)CC1=O (stereo not drawn),20000 (active)
2,COc1ccc(C(=O)NNC(=O)c2cnccn2)cc1[N+](=O)[O-],16500 (active)
3,N#C/C(=C\c1cccnc1)C(=O)Nc1ccc(SC(F)F)cc1,3830 (inactive)
4,N#C/C(=C\c1ccc(N2CCOCC2)o1)C(=O)N1CCOCC1,3190 (inactive)
5,CCC1=C(C(=O)OC)C(c2cc(OC)ccc2OC)C(C#N)=C(N)O1 (stereo not drawn),21500 (active)
6,C=CCOc1ccccc1/C=N/NC(=O)Cc1ccccc1,4140 (inactive)
7,Nc1ccccc1-c1nc2ccncc2[nH]1,3770 (inactive)
8,Cc1ccccc1CN1CCN(C(=O)c2cccc(F)c2)CC1,2980 (inactive)
9,C=C(C)c1cccc(C(C)(C)NC(=O)NC2CCCC2)c1,9090 (inactive)
10,CCCCn1nnnc1C(c1cc2ccccc2o1)N(C)Cc1ccc(Cl)c(Cl)c1 (stereo not drawn),5870 (inactive)
11,O=C(CC1CCCCC1)NCc1ccccc1,3670 (inactive)
12,Cc1ccc(NC(=O)NC(=O)N(C2CCCCC2)S(=O)(=O)c2ccccc2)cc1,9210 (inactive)
13,Cc1cccc(C)c1NC(=O)CN1C(=O)C(C)Oc2ccccc21 (stereo not drawn),4620 (inactive)
14,COc1ccc(-n2ncc3c(SCC(=O)NNC(C)=O)ncnc32)cc1,3990 (inactive)
15,CCOC(=O)c1[nH]c(C)c(C(=O)OCC(=O)N2c3ccccc3CC2C)c1C (stereo not drawn),19700 (active)
16,CC1C(=O)N(Cc2cn(Cc3ccco3)nn2)CCS(=O)(=O)N1Cc1ccc(-c2cccc(CO)c2)cc1 (stereo not drawn),3680 (inactive)
17,COc1cc(C2C3C(=O)N(c4ccccc4)C(=O)C3ON2c2ccccc2)ccc1O (stereo not drawn),3690 (inactive)
18,COc1ccc(-c2cc3ccc(OCc4nn[nH]n4)cc3oc2=O)cc1,24000 (active)
19,COc1ccc(NC(=O)CN2C(=O)COc3ccc(S(=O)(=O)N4CCOCC4)cc32)cc1,4800 (inactive)
20,Cc1cc(C)c2nc3nc(C)cc(C)c3c(N)c2c1,2140 (inactive)
21,COC(=O)c1ccccc1NC(=O)C1CCN(S(=O)(=O)c2cc(OC)ccc2OC)CC1,16400 (active)
22,O=[N+]([O-])c1ccccc1SNc1ccccn1,2510 (inactive)
23,Oc1cccc2cc(-c3ccncc3)cnc12,2990 (inactive)
24,CC(=O)NC(c1ccccc1)c1nc(-c2ccccc2C)cs1 (stereo not drawn),3560 (inactive)
25,CCCNC(=O)C1(C)CCCN(Cc2cccc(C(F)(F)F)c2)C1 (stereo not drawn),3060 (inactive)

row,Structure (SMILES),fluorescence intensity
1,c1ccc(COc2ccccc2CNCc2cccnc2)cc1,7500 (inactive)
2,CS(=O)(=O)N(CC(=O)N1CCN(Cc2ccccc2)CC1)c1ccc2c(c1)OCCO2,23300 (active)
3,CN(C)c1ccc(N/C=C/C(=O)C(F)(F)F)cc1,3470 (inactive)
4,O=C(COC(=O)c1ccccc1C(=O)c1ccccc1)c1ccco1,23700 (active)
5,Cc1ccc2c(c1)N(CC(=O)NCCc1ccc(Cl)cc1)C(=O)c1cccnc1O2,5070 (inactive)
6,O=C(Nc1cccc(NC(=O)c2ccco2)c1)c1cnccn1,23700 (active)
7,COc1cccc(CNc2nc(NCc3cccs3)nc3ccsc23)c1,3840 (inactive)
8,CC(=O)N1CCN(c2cccc(C)c2C)CC1,20800 (active)
9,CCC(Oc1ccccc1)C(=O)OCC(=O)Nc1c(C)nn(-c2ccccc2)c1C (stereo not drawn),3640 (inactive)
10,COc1ccc(C(=O)NCc2nnc(SCCOc3ccccc3)n2C)cc1,5100 (inactive)
11,OCCC1CN(Cc2ccc3nsnc3c2)CCN1C1CCCCC1 (stereo not drawn),2180 (inactive)
12,COc1ccc(Cl)cc1NC(=O)CN(C)C(=O)c1ccc2n[nH]nc2c1,7700 (inactive)
13,CCOC(=O)c1c(C)n(C)c2ccc(OC)c(NS(=O)(=O)CC)c12,2300 (inactive)
14,Cc1cc(=O)oc2cc(NC(=O)C(C)Oc3ccccc3)ccc12 (stereo not drawn),5330 (inactive)
15,CC(Sc1ccccc1F)C(=O)Nc1cccc(S(=O)(=O)N2CCOCC2)c1 (stereo not drawn),4000 (inactive)
16,Nc1nc2c(ncn2[C@@H]2O[C@H](CNS(=O)(=O)N3CCc4ccccc4C3)[C@@H](O)[C@H]2O)c(=O)[nH]1,5780 (inactive)
17,O=C(NCCN1CCOCC1)c1ccccc1N1C(=O)[C@@H]2Cc3c([nH]c4ccccc34)C(c3cccc(Cl)c3)N2C1=O (stereo partly drawn),5120 (inactive)
18,Cc1noc(C)c1COC(=O)Cn1c(C)nc2ccccc21,3460 (inactive)
19,CCOC(=O)C1(C(F)(F)F)N=C(N(C)C)OC(N(C)C)=N1,2190 (inactive)
20,Fc1ccc(N2N=C(c3cccs3)CC2c2ccco2)c(F)c1 (stereo not drawn),20900 (active)
21,O=c1cc(C(F)(F)F)[nH]c(=O)n1C1CCCCC1,24200 (active)
22,CCN(CC)CCNC(=O)c1ccc(NC(=O)c2cc(-c3ccncc3)nc3ccccc23)cc1,5900 (inactive)
23,O=S1(=O)CC(NCc2ccccc2)C(Nc2ccc(Cl)cc2)C1 (stereo not drawn),3670 (inactive)
24,Cc1ccc(C)c(C(O)c2ncc(-c3cccc4ccccc34)[nH]2)c1 (stereo not drawn),3640 (inactive)
25,O=C(C1CCCO1)N(c1ccc(F)cc1)C1C=CS(=O)(=O)C1 (stereo not drawn),3830 (inactive)

row,Structure (SMILES),fluorescence intensity
1,COc1ccc(CCN2C(=O)C(C)=C(C)C2=O)cc1OC,3920 (inactive)
2,O=C(NC1CCCC1)C1c2ccccc2OCC(=O)N1Cc1ccccc1 (stereo not drawn),5910 (inactive)
3,O=C1c2cccc3c([N+](=O)[O-])ccc(c23)C(=O)N1CC1CCCO1 (stereo not drawn),3530 (inactive)
4,O=S1(=O)CC(N2CCN(c3ccccn3)CC2)CN1Cc1ccc(F)cc1 (stereo not drawn),5970 (inactive)
5,O=C(/C(=N\O)n1cncn1)c1ccc(Br)cc1Br,21600 (active)
6,Cc1ccc(S(=O)(=O)N2CCN(c3ccccc3)CC2)cc1C,4010 (inactive)
7,Cc1onc(-c2c(Cl)cccc2Cl)c1C(=O)c1c[nH]c(C(=O)NC2CC2)c1,23200 (active)
8,Cc1scc(C(=O)NNC(=S)NCC(C)C)c1C,2420 (inactive)
9,Cc1ccc2nc(-c3ccccc3)c(CC3CCCCC3)n2c1,8550 (inactive)
10,CC(=O)Nc1ccc(S(=O)(=O)NC2(C(F)(F)F)C(=O)Nc3c2c(=O)[nH]c(=O)n3Cc2ccccc2)cc1 (stereo not drawn),2630 (inactive)
11,COc1ccc(-c2nnn(CC(=O)N(CCO)C(C(=O)NC3CCCC3)c3ccc(F)cc3)n2)cc1 (stereo not drawn),20700 (active)
12,O=C(c1cccc(F)c1)N1CCN(c2ccc([N+](=O)[O-])c3cccnc23)CC1,3360 (inactive)
13,COc1cccc(N(CC(=O)NC2CCCC2)C(=O)CCCC(=O)Nc2ccccn2)c1,6270 (inactive)
14,CCOC(=O)N1CCN(C(=O)c2cnc3n(c2=O)CCS3)CC1,2800 (inactive)
15,Cc1cc(S(=O)(=O)NCc2ccccn2)c(Cl)cc1Cl,3790 (inactive)
16,COc1ccc(S(=O)(=O)Nc2cc(C)on2)cc1NC(C)=O,4100 (inactive)
17,COc1ccc(C(=O)CCC(=O)Nc2cccnc2)c(OC)c1,5960 (inactive)
18,CCc1ccc(-c2nnn(Cc3nc4ccccc4s3)n2)cc1,22800 (active)
19,CC(C)CCNC(=O)c1[nH]c(C(F)(F)F)nc1-c1ccccc1,5980 (inactive)
20,CCOC(=O)CSc1nnc(-c2ccco2)n1C,19700 (active)
21,O=C(O)c1cccnc1Sc1ncnc2sc3c(c12)CCC3,4510 (inactive)
22,CCOC(=O)c1cnc(-n2nc(C)cc2C)nc1NNc1cc(C)nc(-c2ccccc2)n1,7400 (inactive)
23,COc1ccc(CCNC2=CC(=O)CC(C)(C)C2)cc1,3550 (inactive)
24,COc1cccc(-c2nc3ccc(N4CCN(C)CC4)cc3[nH]2)c1,3340 (inactive)
25,CN(Cc1ccccc1)C(=O)[C@@H]1CCCN1C(=O)[C@@H]1CCCN1C(=O)c1c(F)cccc1F,5720 (inactive)

row,Structure (SMILES),fluorescence intensity
1,COCCNC(=O)c1ccc2nc(Cc3ccc(OC)c(OC)c3)oc2c1,4160 (inactive)
2,O=C(NCc1cccnc1)c1cc(C2CCCCN2C(=O)CCc2ccccc2)on1 (stereo not drawn),3910 (inactive)
3,COc1ccccc1NC(=O)C1=C(C)Nc2ncnn2C1c1ccc(C)o1 (stereo not drawn),2690 (inactive)
4,CCOc1ccccc1N=C1NC(=O)CS1,23300 (active)
5,O=C(Nc1ccc(Cl)c(C(F)(F)F)c1)C1Cc2c(-c3ccccc3Oc3ccccc3)ccnc2O1 (stereo not drawn),3930 (inactive)
6,Cc1[nH]c2ccccc2c1C(=O)CN1CCCC(C)C1 (stereo not drawn),3780 (inactive)
7,CCc1nc2c(OCc3ccc(C(=O)OC)cc3)cccn2c1N(C)C(=O)C(C)C,3990 (inactive)
8,CCCCn1nnnc1C1(C)CCC(=O)N1Cc1ccc(OC)c(OC)c1 (stereo not drawn),5290 (inactive)
9,O=C(NCCCN1CCCCC1)c1ccc2c(c1)NC(=O)C(N1CCOCC1)S2 (stereo not drawn),20400 (active)
10,Cc1ccc(S(=O)(=O)N(C)C2(C)CCS(=O)(=O)C2)cc1 (stereo not drawn),21400 (active)
11,CCC(CC)C(=O)Nc1cccc(C(=O)N2CCCC2)c1,9330 (inactive)
12,NC(=O)CSc1nnc(NC(=O)c2ccc(Br)o2)s1,5930 (inactive)
13,COc1ccccc1CCNC(=O)c1cnccn1,16600 (active)
14,CCCCn1c(O)c(C(CC)=NCc2ccco2)c(=O)[nH]c1=O,22200 (active)
15,CN(CC#CCC(c1ccccc1)c1ccccc1)C(C)(C)C,13300 (inactive)
16,COC(=O)C1(C(=O)OC)C/C=C\CN(S(=O)(=O)c2ccccc2[N+](=O)[O-])CCC1,5420 (inactive)
17,O=C(COC(=O)c1n[nH]c2ccccc12)Nc1ccccc1Br,3780 (inactive)
18,CCOc1ccc2sc(NS(=O)(=O)c3ccc(N)cc3)nc2c1,3350 (inactive)
19,C=C(C)Cn1c(N2CCN(CC)CC2)nc2c1c(=O)[nH]c(=O)n2C,4600 (inactive)
20,CC1(C(=O)Nc2ccc3c(c2)OCCO3)CCN1C(=O)Cc1cc(F)ccc1F (stereo not drawn),3870 (inactive)
21,CC(=O)c1cccc(NC(=S)N2CCCC2)c1,4420 (inactive)
22,COc1ccc(NC(=O)NNC(=O)COc2cc(C)c(Cl)c(C)c2)c(OC)c1,4710 (inactive)
23,CC1CCN(c2ccc([N+](=O)[O-])c(SCCO)c2)CC1,6270 (inactive)
